# Data reported in publication PMC7826789 (International Journal of Molecular Sciences, 2021).
# What was measured:
# Conditions in all cases: Compound Concentration (nM):1000
# EGFR(G719S) = tested on: EGFR(G719S)
# [1] = tested on: EGFR(L747-E749del, A750P)
# [2] = tested on: EGFR(L747-S752del, P753S)
# EGFR(L747-T751del,Sins) = tested on: EGFR(L747-T751del,Sins)
# EGFR(L858R) = tested on: EGFR(L858R)
# EGFR(L858R,T790M) = tested on: EGFR(L858R,T790M)
# EGFR(L861Q) = tested on: EGFR(L861Q)
# EGFR(S752-I759del) = tested on: EGFR(S752-I759del)
# EGFR(T790M) = tested on: EGFR(T790M)
# EGFR = tested on: EGFR
# EIF2AK1 = tested on: EIF2AK1
# EPHA1 = tested on: EPHA1
# EPHA2 = tested on: EPHA2
# EPHA3 = tested on: EPHA3
# EPHA4 = tested on: EPHA4
# EPHA5 = tested on: EPHA5
# EPHA6 = tested on: EPHA6
# EPHA7 = tested on: EPHA7
# EPHA8 = tested on: EPHA8
# EPHB1 = tested on: EPHB1
# 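Also: KINOMEscan scanMAX binding as percent activity remaining versus control; lower means stronger binding.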
Compound,Percent Control (EGFR(G719S)) [%],Percent Control [1] [%],Percent Control [2] [%],"Percent Control (EGFR(L747-T751del,Sins)) [%]",Percent Control (EGFR(L858R)) [%],"Percent Control (EGFR(L858R,T790M)) [%]",Percent Control (EGFR(L861Q)) [%],Percent Control (EGFR(S752-I759del)) [%],Percent Control (EGFR(T790M)) [%],Percent Control (EGFR) [%],Percent Control (EIF2AK1) [%],Percent Control (EPHA1) [%],Percent Control (EPHA2) [%],Percent Control (EPHA3) [%],Percent Control (EPHA4) [%],Percent Control (EPHA5) [%],Percent Control (EPHA6) [%],Percent Control (EPHA7) [%],Percent Control (EPHA8) [%],Percent Control (EPHB1) [%]
CC1=C(C(=O)Nc2ccc3[nH]ncc3c2)C(c2ccc3ccccc3c2)CC(=O)N1 (stereo not shown) [GSK270822A],100,100,100,100,100,55,83,100,56,100,87,93,88,85,82,100,90,98,99,99
NS(=O)(=O)c1ccc(N/N=C2\C(=O)Nc3ccc(Cl)cc32)cc1 [GW280670X],100,100,100,100,100,100,87,87,100,100,100,100,100,100,96,100,100,100,100,100
Cc1cc(O)cc(C)c1/C=C/c1cncc(C(N)=O)c1 [GW435821X],67,68,87,100,80,100,71,78,94,78,100,47,62,63,51,88,100,100,28,82
Nc1ncnc2occ(-c3ccc(NC(=O)Nc4cc(C(F)(F)F)ccc4F)cc3)c12 [GW770249X],87,88,93,100,100,96,79,89,80,100,100,40,13,19,5.4,15,29,6,1.1,14
COc1ccc2cc(-c3c(-c4ccncc4)nc(-c4ccc(S(C)(=O)=O)cc4C)n3C)ccc2c1 [SB-633825],84,78,70,70,63,38,41,93,40,74,91,89,76,90,66,99,63,48,69,64
CCc1ccc(Oc2nccc(-c3c(-c4ccc(F)cc4)ncn3C3CCNCC3)n2)cc1 [SB-242719],61,48,91,71,49,73,58,85,52,48,100,94,95,95,95,100,90,100,97,100
COc1cc(C=NNc2ncnc3c2cnn3-c2ccccc2)ccc1O [GW513184X],44,46,33,64,96,76,62,64,82,100,100,100,100,100,100,83,100,90,94,99
COc1cc2ncnc(Nc3ccc4c(cnn4Cc4ccccc4)c3)c2cc1OC.Cl [GW282449A],1.4,11,3.4,5.2,0.9,78,0,78,7.2,4.4,100,100,100,100,100,100,100,100,100,100
CCS(=O)(=O)c1ccc(OC)c(Nc2ncc(-c3cccc(F)c3)o2)c1 [GW621970X],92,72,75,84,92,100,79,73,100,85,100,65,100,68,96,100,100,100,100,100
CC1=C(C(=O)Nc2ccc3[nH]ncc3c2)C(c2ccc(Cl)c(Cl)c2)CC(=O)N1 (stereo not shown) [GSK299115A],100,100,97,100,100,65,86,89,77,100,100,100,98,86,96,95,100,100,100,74
COc1cc(C)c(N(C)C(=O)CN(C)C)cc1Nc1nc(Nc2cccc(F)c2C(N)=O)c2cc[nH]c2n1 [GSK2219385],75,98,100,100,89,100,82,100,56,87,100,93,86,100,95,100,100,100,94,99
Cl.O=C(Nc1ccc(Oc2ccc3[nH]c(NC(=O)c4ccccc4)nc3c2)cc1)Nc1cc(C(F)(F)F)ccc1F [GW709042A],57,100,91,82,100,93,60,87,82,100,100,75,69,100,62,90,34,54,16,82
COc1cc(N2CCN(C(C)C)CC2)ccc1Nc1nc(Nc2ccc(F)cc2C(=O)NC[C@@H](O)CO)c2cc[nH]c2n1 [GSK1392956A],87,83,71,94,73,7.6,60,86,4.4,76,100,91,94,70,100,100,72,100,100,100
COc1ccc2c(-c3ccnc(Nc4cccc(OC(F)(F)F)c4)n3)cnn2n1 [GW810372X],73,100,98,100,100,100,75,100,82,100,100,64,91,100,86,100,100,100,100,100
COc1cc2ncn(-c3cc(O[C@H](C)c4ccccc4Cl)c(C(N)=O)s3)c2cc1OC [GSK237701A],69,100,86,87,100,79,97,100,75,100,92,100,100,100,72,100,83,88,89,81
Cl.c1ccc(Cc2nc3ccc(Nc4ncnc5ccccc45)cc3[nH]2)cc1 [GR269666A],0.6,41,70,37,36,100,9.8,71,100,5,100,100,100,100,100,100,100,100,100,100
Cl.O=C(Nc1ccc(Oc2ccc3[nH]c(NC(=O)c4ccco4)nc3c2)cc1)Nc1cc(C(F)(F)F)ccc1F [GW683134A],92,69,78,100,91,100,89,97,84,92,100,20,15,58,14,53,35,17,1.1,39
